PDI inh = inhibitors of human PDI, primary screen, biochemical, turbidity, single point, plate reader. inhibition, % at 10 µM. PDI insulin aggregation turbidity, A650, 90 min. Protein disulfide-isomerase (Homo sapiens), P07237. 0.052% of 350,000 active;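 active = mean inhibition across replicates of 30% or more, whatever share of single replicates reach that level; inconclusive = mean inhibition below 30% while every single replicate reaches 30%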
CendR NRP1 mod = modulators of CendR peptide binding to NRP-1, primary screen, biochemical, fluorescence polarization, uHTS. 0.85% of 360,000 active. AID 602438, 2012. FAM-RPARPAR peptide binding to NRP-1. inhibition, % at 25 µM;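 active = inhibition or corrected inhibition above about 18%, plus a signal ratio from 0.5 to 1.5, limit read from the data, passing the limit was not always enough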
Target sequence (O14786 whole entry, looked up): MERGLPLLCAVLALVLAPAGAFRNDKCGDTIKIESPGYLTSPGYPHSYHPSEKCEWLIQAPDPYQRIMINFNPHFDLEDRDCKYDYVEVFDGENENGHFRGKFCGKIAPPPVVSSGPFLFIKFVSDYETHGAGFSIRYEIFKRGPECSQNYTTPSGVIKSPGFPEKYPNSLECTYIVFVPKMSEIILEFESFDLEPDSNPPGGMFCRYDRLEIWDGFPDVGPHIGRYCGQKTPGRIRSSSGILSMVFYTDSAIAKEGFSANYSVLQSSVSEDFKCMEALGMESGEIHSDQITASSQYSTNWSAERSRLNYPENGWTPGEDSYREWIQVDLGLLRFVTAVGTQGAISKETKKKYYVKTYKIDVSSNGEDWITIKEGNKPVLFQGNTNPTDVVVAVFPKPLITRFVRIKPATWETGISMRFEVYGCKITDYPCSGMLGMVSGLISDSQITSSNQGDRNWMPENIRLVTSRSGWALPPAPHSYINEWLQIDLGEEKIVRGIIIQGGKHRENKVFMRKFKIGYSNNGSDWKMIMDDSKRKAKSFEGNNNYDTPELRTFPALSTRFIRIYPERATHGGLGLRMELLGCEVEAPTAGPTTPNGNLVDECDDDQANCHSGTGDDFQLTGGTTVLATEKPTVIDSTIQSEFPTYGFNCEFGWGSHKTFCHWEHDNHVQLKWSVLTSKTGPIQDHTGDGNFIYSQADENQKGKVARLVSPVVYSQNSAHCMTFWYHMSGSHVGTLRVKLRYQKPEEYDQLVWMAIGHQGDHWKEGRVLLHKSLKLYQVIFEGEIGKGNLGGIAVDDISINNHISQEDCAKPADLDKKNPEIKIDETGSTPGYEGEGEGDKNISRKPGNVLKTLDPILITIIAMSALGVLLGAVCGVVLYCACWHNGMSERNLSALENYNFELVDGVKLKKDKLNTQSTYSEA
ERp5 inh = inhibitors of ERp5-driven insulin aggregation, primary screen, biochemical, turbidity, absorbance 650 nm, single point; Protein disulfide-isomerase A6 (Homo sapiens), Q15084; 90 min; inhibition, % at 9.99 µM; 0.05% of 350,000 active;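 active = mean replicate inhibition above about 25%, with every replicate also reaching it, limit read from the data, passing the limit was not always enough; inconclusive = only one of those two criteria met; inactive = neither criterion met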
PglD DTNB = C. jejuni PglD acetyltransferase inhibitors, primary screen, biochemical, DTNB colorimetric, single point; UDP-N-acetylbacillosamine N-acetyltransferase PglD (Campylobacter jejuni); purified PglD enzyme, DTNB colorimetric CoA detection; inhibition, % at 12.5 µM; 0.098% of 360,000 active; in the data active = inhibition above about 16%, passing the limit was not always enough; inconclusive = no clear call, values can overlap the other calls
ARNT TACC3 PPI = disruptors of ARNT/TACC3 protein interaction, primary screen, biochemical, AlphaScreen, single concentration; Transforming acidic coiled-coil-containing protein 3 (Homo sapiens), Q9Y6A5; AlphaScreen His-ARNT PAS-B/GST-TACC3 binding, luminescence; TACC3 fragment carries E629A point mutation; inhibition, % at 9.99 µM; 0.66% of 390,000 active; AID 623870, 2012;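 active = mean inhibition of replicates at least 50% and at least half of replicates each reaching 50%; inconclusive = half or more replicates reach 50% but mean below 50%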;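 also: 0% = complete ARNT plus TACC3 wells and 100% = ARNT alone without TACC3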
ALR H2O2 inh = inhibitors of human ALR sulfhydryl oxidase, primary screen, biochemical, H2O2 detection, HRP-luminol luminescence, single point | 3.8% of 290,000 active | inhibition, % (no concentration beside the values) | AID 485317, 2010 | purified ALR, DTT oxidation | FAD-linked sulfhydryl oxidase ALR (Homo sapiens), P55789;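 active = mean replicate inhibition above about 79%, with every replicate also reaching it, limit read from the data; inconclusive = only one of the two criteria met; inactive = mean below limit and not every replicate reaching it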
* = called active by the depositor; ? = inconclusive; . = no result given. The full list was thinned out, with hits kept by preference.

SMILES	PDI inh	CendR NRP1 mod	ERp5 inh	PglD DTNB	ARNT TACC3 PPI	ALR H2O2 inh
C[C@H](CO)N1C[C@H](C)[C@@H](CN(C)C(=O)CCCN(C)C)OCCCC[C@H](C)Oc2ccc(NC(=O)CCCN(C)C)cc2C1=O	.	.	0	0	2	.
N#Cc1ccccc1CSc1nc2ccc(NC(=O)c3ccccc3C(=O)O)cc2s1	27	-25	6	.	-4	99*
O=C(O)C1=C[C@@H](c2ccc(C(F)(F)F)cc2)C[C@@H](OCCCCO)O1	0	28*	-4	-1	3	26
N#CC1=C(SCc2ccccc2)NC(=O)CC1c1ccco1 (stereo unspecified)	-2	-23	.	2	-4	100*
COc1ccc(CNC(=O)C[C@H]2CC[C@H](NC(=O)c3cccc(F)c3)[C@@H](CO)O2)cc1	.	.	2	2	29	.
Cc1noc(C)c1NC(=O)N(C)C[C@@H]1Oc2c(NC(=O)c3nc4ccccc4s3)cccc2C(=O)N([C@@H](C)CO)C[C@@H]1C	.	.	2	-1	4	.
CC(=O)N[C@@H]1CC[C@H](CCNC(=O)C2CCC2)O[C@H]1CO	.	.	2	-3	.	.
COc1cc(OC)cc(C(=O)Nc2ccccc2S(=O)(=O)N2CCCC2OC(C)=O)c1 (stereo unspecified)	-10	18*	0	-2	-9	-10
C[C@H]1CN([C@@H](C)CO)C(=O)c2cc(NS(=O)(=O)c3ccccc3)ccc2O[C@H]1CN(C)Cc1ccc(C(=O)Nc2ccccc2N)cc1	.	.	-1	-4	0	.
O=C(CN1CCOCC1)N[C@@H]1CC[C@H](CCNC(=O)C2CCC2)O[C@H]1CO	.	.	-1	-1	-4	.
Cc1cc(NCc2ccccn2)ccc1Br	0	-1	1	-1	-3	99*
Cc1cc([N+](=O)[O-])ccc1N1C(=O)c2ccc(C(=O)Nc3ccccc3C(=O)O)cc2C1=O	-3	-2	1	-1	-6	98*
COc1cccc(-c2nc(CS(=O)(=O)CC(=O)NCCCN3CC(C)CC(C)C3)c(C)o2)c1 (stereo unspecified)	-2	-4	2	-1	0	90*
CCOC(=O)c1[nH]c2ccc(Br)cc2c1NC(=O)CCN1CCCC(C)(C)C1	-5	29*	-4	.	.	1
Clc1ccc(-c2csc(NNC3=NCCCCC3)n2)cc1	-3	7	.	-4	5	.
Nc1ccccc1N=Nc1ccccc1N	-7	8	0	0	22	87*
Cc1ccc(NC(=S)NNC(=S)NC2CCCCC2)cc1	1	1	-3	.	-4	20
CO[C@@H]1CN(C)C(=O)c2ccc(NC(=O)C3CC3)cc2OC[C@H](C)N(Cc2cccnc2)C[C@@H]1C	.	.	-2	6	-4	.
Cc1ccc(NC(NC(=O)c2ccccn2)C(Cl)(Cl)Cl)cc1 (stereo unspecified)	4	6	.	-2	-1	99*
CCCNC(=O)N1[C@H](CO)[C@H](c2ccc(C3=CCCC3)cc2)[C@@H]1CNC(=O)CC	.	.	.	-2	1	.
Nc1nc2ccc(C(=O)N3CCCCC3)cc2s1	4	7	-2	1	47*	.
C[C@@H]1CN([C@H](C)CO)C(=O)CCCn2cc(nn2)CO[C@@H]1CN(C)S(=O)(=O)c1ccc(Cl)cc1	.	.	-1	2	-4	.
Cc1nc2cccc(C(=O)Oc3ccc([N+](=O)[O-])cc3)c2o1	-3	-3	0	.	6	97*
C[C@@H]1CN([C@H](C)CO)S(=O)(=O)c2ccc(-c3cncnc3)cc2O[C@H]1CN(C)C(=O)C1CCC1	.	.	7	3	7	.
Nc1ccc(C(=O)N/N=C/c2cn(Cc3ccccc3F)c3ccccc23)cc1	6	9	0	1	6	-11
SMILES	PDI inh	CendR NRP1 mod	ERp5 inh	PglD DTNB	ARNT TACC3 PPI	ALR H2O2 inh
Cc1cc(Br)cn2c(Cc3ccsc3)c(C(C)(C)C)nc12	.	49*	6	1	.	.
COCCNC(=S)N(CCO)Cc1cc2cc3c(cc2[nH]c1=O)OCCO3	0	0	-5	6	49*	-144
O=C(C[C@H]1CC[C@@H]2[C@H](COC[C@H](O)CN2C(=O)c2ccc(F)cc2)O1)NCCCN1CCOCC1	.	.	-2	2	-2	.
Brc1cccc(CNc2nc3ccccc3n2CCN2CCCCC2)c1	-8	-2	3	.	4	.
C[C@H](CO)N1C[C@H](C)[C@H](CN(C)C(=O)CCC(F)(F)F)OCCCC[C@H](C)Oc2ccc(NS(=O)(=O)c3ccc(Cl)cc3)cc2C1=O	.	.	81*	1	3	.
Cc1ccc(O)c(Nc2c3ccccc3nc3ccccc23)c1	-8	-1	0	7	17	99*
COc1ccc(NC(=O)N(C)C[C@@H]2Oc3c(NC(=O)C4CCOCC4)cccc3C(=O)N([C@H](C)CO)C[C@H]2C)cc1	.	.	-3	5	2	.
C=CCNC(=S)N/N=C(\C)c1cccnc1	-2	16	-2	.	2	83*
CCc1ccc(NCc2ccc(OC)c(Cn3ccnc3)c2)cc1	-56	9	3	5	24	81*
CC(=O)c1cccc(NC(=O)CSc2nc(=O)n(Cc3ccccn3)c3c2CCC3)c1	10	1	0	-1	-1	99*
CC(C)CCN1CCC(n2nccc2NC(=O)c2ccc3c(c2)OCO3)CC1	-4	35*	-2	-9	2	0
CCOc1cc(/C=N/N=C2/NC(=O)C(CC(=O)O)S2)ccc1OCc1ccccc1Cl (stereo unspecified)	-7	-29	.	.	1	98*
COc1ccc2c(c1OC)C(=O)N1N=C(c3ccccc3)CC21 (stereo unspecified)	-6	-5	.	2	-2	1
O=C(Cc1ccncc1)N1CC(=O)N2[C@H](C1)[C@H](c1ccc(C3=CCCC3)cc1)[C@@H]2CO	.	.	4	.	.	.
Cn1c(-c2ccc(F)cc2)cnc1NCc1ccc(C#N)cc1	14	6	5	2	33	33
N#C/C(=C/Nc1ccccc1)c1ccsc1	4	12	.	-3	7	89*
CCCN(C)C[C@H]1Oc2ncc(C#CCC(C)C)cc2C(=O)N([C@@H](C)CO)C[C@H]1C	.	.	-9	-2	-4	.
CCOc1ccc(N/N=C(/C#N)C(N)=O)cc1	8	-2	-2	-4	11	98*

High-throughput results as filed in PubChem.
